Among all 1,400 compounds or so, about 140 (10%) were called active.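 The calls were made as follows: active = Half-maximal inhibitory dose from the fit at or below ten times the top valid tested dose; inconclusive = Invalid fit, or flat curve showing 30 to 70% inhibition; inactive = the rest.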 Not all results are given here. Entries that show only a call come without a potency. Potency and affinity values are given separately.
Target: Lysine-specific demethylase 4C (Homo sapiens) (UniProt Q9H3R0)
Assay: inhibition of JMJD2C H3K9me3 demethylation – biochemical, DELFIA europium, cherry-picked samples, dose response (AID 488835);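 also: signal is the H3K9me2 demethylation product detected by a dimethyl-specific antibody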
Conditions: GST-JMJD2C(1-420); series mostly up to 6 µM

Sequence of Lysine-specific demethylase 4C (Homo sapiens) (Q9H3R0 1-420 limits assumed): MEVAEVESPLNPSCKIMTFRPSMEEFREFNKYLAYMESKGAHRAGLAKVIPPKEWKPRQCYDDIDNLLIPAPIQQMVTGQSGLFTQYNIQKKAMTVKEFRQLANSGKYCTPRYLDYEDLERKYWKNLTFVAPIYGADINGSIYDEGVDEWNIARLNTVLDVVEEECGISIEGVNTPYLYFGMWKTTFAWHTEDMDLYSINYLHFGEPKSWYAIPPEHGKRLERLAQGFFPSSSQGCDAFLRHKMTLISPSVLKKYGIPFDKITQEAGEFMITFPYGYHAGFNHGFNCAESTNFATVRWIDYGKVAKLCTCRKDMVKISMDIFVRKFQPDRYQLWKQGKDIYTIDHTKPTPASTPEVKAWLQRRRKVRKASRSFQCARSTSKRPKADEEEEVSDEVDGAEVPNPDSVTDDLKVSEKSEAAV

| SMILES | outcome |
| --- | --- |
| Cc1cccn2c(=O)c(C(=O)NC3CC(C)CC(C)(C)C3)c(O)nc12 (stereo unspecified) | inactive |
| Cc1cccc(NC(=O)C2CCN(S(=O)(=O)c3cccc4nsnc34)CC2)n1 | inactive |
| CC(=O)Nc1ccc(NC(=O)CSc2ncnn2-c2ccccc2)cc1 | inactive |
| CCOc1ccc(NCc2nnc(SCC(=O)Nc3cc(C)on3)n2-c2ccccc2OC)cc1 | inactive |
| COCCNC(=S)N1CCN(C)CC1 | inactive |
| C/C(=N\N1CCN(c2ccccc2)CC1)c1ccncc1 | inactive |
| COc1ccc(OC)c(/C=N/NC(=O)CNC(=O)c2ccc(S(=O)(=O)N3CCOCC3)cc2)c1 | inactive |
| COc1ccc(OCC(=O)N/N=C/C(C)=C/c2ccco2)c(Br)c1 | inactive |
| CC(C)(C)n1nnnc1C(c1cccnc1)N1CCN(c2ccccc2)CC1 (stereo unspecified) | inactive |
| Cc1cccc(N2CCN(C(=O)c3ccc(CS(=O)(=O)c4ccccc4C)o3)CC2C)c1 (stereo unspecified) | inactive |
| Cc1ccc(C(O)(C(=O)NNc2ccccn2)c2ccc(C)cc2)cc1 | inactive |
| Cc1ccc(C)c(N(C(=O)c2csnn2)C(C(=O)NC2CCCC2)c2cccnc2)c1 (stereo unspecified) | inactive |
| CN(c1cccc(Cl)c1)S(=O)(=O)c1cccc(C(=O)Nc2ccc3c(c2)CCC3)c1 | inactive |
| O=C(O)COc1ccc(NC(=O)C(c2ccccc2)c2ccccc2)cc1 | inactive |
| Cc1ccc(-n2nnc3c(SCC(=O)NCC4CCCO4)ncnc32)cc1 (stereo unspecified) | inactive |
| Cc1ccc(CNC(=O)Cc2ccc(-c3ccccc3)cc2)cc1 | inactive |
| CC(=O)c1sc(NC(=O)c2ccc(C)cc2)nc1C | inactive |
| NCCN1CCN2C(=O)CN(C(=O)c3ccccc3)CC12 (stereo unspecified) | inactive |
| CC(CC(=O)Nc1cc([N+](=O)[O-])ccc1Cl)c1ccccc1 (stereo unspecified) | inactive |
| COc1ccc(N(CC(=O)Nc2ccc(S(=O)(=O)N3CCCC3)cc2)S(C)(=O)=O)cc1OC | inactive |
| COc1ccc(NC(=O)CCN2CCCCCC2)cc1 | inactive |
| Cc1ccc(NC(=O)c2ccc(OC(=O)CCN3C(=O)c4ccccc4C3=O)cc2)cc1 | inactive |

| SMILES | outcome |
| --- | --- |
| Cc1ccc(NC(=O)CSc2nnc(-c3cccs3)n2Cc2ccco2)cc1 | inactive |
| COc1ccc(N2CCN(C(=O)CSc3nnc(-c4cccnc4)n3-c3ccccc3)CC2)cc1 | inactive |
| COc1cc(S(=O)(=O)N(Cc2cccs2)CC2CCCO2)ccc1-n1cnnn1 (stereo unspecified) | inactive |
| CCOC(=O)c1sc2nc(N3CCOCC3)c3c(c2c1N)CCN(Cc1ccccc1)C3 | inactive |
| CCOC(=O)c1c(S(=O)(=O)N2CCN(c3ccc(F)cc3)CC2)c(C)n(C)c1C | inactive |
| CCOC(=O)c1c(C)[nH]c(C)c1S(=O)(=O)N(C)CC(=O)N(C)Cc1ccccc1 | inactive |
| C[C@H]1CN([C@@H](C)CO)C(=O)c2cccc(NS(=O)(=O)c3ccc(F)cc3)c2O[C@H]1CN(C)S(=O)(=O)c1cn(C)cn1 | inactive |
| Cc1ccc(C(=O)CN2C(=O)C(=O)N(Cc3ccccc3)C2=O)cc1 | inactive |
| COc1cccc(/C=C/C(=O)OCC(=O)NCc2ccc(Cl)cc2)c1 | inactive |
| O=C(Nc1c(Cl)cccc1Cl)c1cc(-c2ccco2)on1 | inactive |
| Cc1ccc(C(=O)NCc2ccco2)cc1Br | inactive |
| Cc1ccc(S(=O)(=O)N(C)C[C@@H]2Oc3ccc(NC(=O)Cn4cnnn4)cc3C(=O)N([C@@H](C)CO)C[C@H]2C)cc1 | inactive |
| CCn1c(CNC(=O)Cc2ccc(OC)cc2)nnc1SCC(=O)NC1CCCCC1 | inactive |
| CCn1nnnc1SCC(=O)NCc1cccs1 | inactive |
| Cc1ccccc1-c1ccc(=O)n(CC(=O)Nc2ccc(N3CCOCC3)cc2)n1 | inactive |
| CC(C)CC(=O)Nc1ccccc1N1CCOCC1 | inactive |
| CC1Oc2ccccc2N(Cc2ccccc2Cl)C1=O (stereo unspecified) | inactive |
| CCOC(=O)C1=C(CSc2nc(-c3ccncc3)ccc2C#N)OC(N)=C(C#N)C1c1cccnc1 (stereo unspecified) | inactive |
| CCn1c(SCC(=O)NCC(=O)Nc2ccc(F)cc2)nnc1-c1ccncc1 | inactive |
| Cc1nc2sc(C(c3cccc(F)c3)N3CCOCC3)c(O)n2n1 (stereo unspecified) | inactive |
| Cc1cc(=S)c2cccc(C)c2[nH]1 | inactive |
| CC(C)CC1c2[nH]c3ccccc3c2CCN1C(=O)c1cnccn1 (stereo unspecified) | inactive |

| SMILES | outcome |
| --- | --- |
| Cc1noc(C)c1S(=O)(=O)N(C)C[C@H]1Oc2c(cccc2N(C)C)C(=O)N([C@H](C)CO)C[C@@H]1C | inactive |
| CCOC(=O)c1c(C)[nH]c(C(=O)CN2CCOCC2)c1C | inactive |
| FC(F)(F)c1cccc(NCc2cn3cccnc3n2)c1 | inactive |
| Cc1ccc(OCc2nnnn2-c2ccccc2)cc1 | inactive |
| O=C(Nc1cccnc1)c1ccccc1Oc1ccccc1 | inactive |
| Cc1nnc(N(C)C(=O)c2ccccn2)s1 | inactive |
| CCOc1cc(NC(=S)NCCOC)c(OCC)cc1NC(=O)c1cccs1 | inactive |
| O=C(COc1c(CO)cc(Br)cc1CO)NC1CCCc2ccccc21 (stereo unspecified) | inactive |
| CCOC(=O)N1CCN(C(=S)NC(C)(C)C)CC1 | inactive |
| Cc1cccc(CN2CCC(Oc3ccc(C(=O)N4CCCC4)cc3)CC2)n1 | inactive |
| CCOC(=O)c1c(S(=O)(=O)N2CCCC(C(=O)Nc3ccc(C)cn3)C2)c(C)n(C)c1C (stereo unspecified) | inactive |
| CCOC(=O)c1c(S(=O)(=O)NCC(=O)Nc2cccc(C)c2C)c(C)n(C)c1C | inactive |
| CCCCCCC(=O)N1CCN(c2cc3c(cc2F)c(=O)c(C(=O)O)cn3CC)CC1 | inactive |
| c1csc(Cn2nnnc2CN2CCN(c3nc4ccccc4s3)CC2)c1 | inactive |
| O=C(NCc1nnc(SCC(=O)N2CCCC2)o1)c1c(F)cccc1Cl | inactive |
| CCC(=O)Nc1cc2c(C)cc(=O)oc2cc1C | inactive |
| COc1ccc(C(=O)Nc2ncc3c(n2)CC(c2ccco2)CC3=O)cc1 (stereo unspecified) | inactive |
| O=C(Nc1ccc(-c2csc(Nc3ccc(Cl)cc3)n2)cc1)c1ccccc1 | inactive |
| C[C@H]1CN([C@@H](C)CO)C(=O)c2cc(NC(=O)C3CCCCC3)ccc2O[C@H]1CN(C)S(=O)(=O)c1ccccc1 | inactive |
| COC(=O)[C@]1(C)N[C@H](CN(C)S(=O)(=O)c2ccc(C)cc2)[C@@H]2C(=O)N(Cc3ccccc3)C(=O)[C@@H]21 | inactive |
| O=c1oc2ccccc2c(O)c1C=NCc1ccccn1 | inactive |
| Cc1ccc(Nc2nc3nonc3nc2N(C)C)cc1 | inactive |

Source: PubChem BioAssay AID488835 (Broad Institute, 2010)
